# Where “and” joins values, the source holds several entries; their conditions need not be identical. Identical values can stand only once. Like-named read-outs stand apart in the source and are kept apart here.
# Columns and labels:
# TAOK2 = settings: concentration: 1 μM, replicates: in singlicate, n = 1
# TAOK3 = settings: concentration: 1 μM, replicates: in singlicate, n = 1
# TBK1 = settings: concentration: 1 μM, replicates: in singlicate, n = 1
# TEC = settings: concentration: 1 μM, replicates: in singlicate, n = 1
# TESK1 = settings: concentration: 1 μM, replicates: in singlicate, n = 1
# TGFBR1 = settings: n = 1
# TGFBR2 = settings: concentration: 1 μM, replicates: in singlicate, n = 1
# TIE1 = settings: concentration: 1 μM, replicates: in singlicate, n = 1
# TIE2 = tested on: T1, TIE2; settings: concentration: 1 μM, replicates: in singlicate; n = 1
# T1 construct: gene TEK
# TLK1 = settings: concentration: 1 μM, replicates: in singlicate, n = 1
# TLK2 = settings: concentration: 1 μM, replicates: in singlicate, n = 1
# TNIK = settings: concentration: 1 μM, replicates: in singlicate, n = 1
# TNK1 = settings: concentration: 1 μM, replicates: in singlicate, n = 1
# TNK2 = settings: concentration: 1 μM, replicates: in singlicate, n = 1
# TNNI3K = settings: concentration: 1 μM, replicates: in singlicate, n = 1
# TRKA = tested on: T2, TRKA; settings: concentration: 1 μM, replicates: in singlicate, n = 1
# T2 construct: gene NTRK1
# TRKB = settings: concentration: 1 μM, replicates: in singlicate, n = 1
# TRKC = tested on: T3, TRKC; settings: concentration: 1 μM, replicates: in singlicate, n = 1
# T3 construct: gene NTRK3
# TRPM6 = settings: concentration: 1 μM, replicates: in singlicate, n = 1
# TSSK1B = settings: concentration: 1 μM, replicates: in singlicate, n = 1
# [1] = concentration: 1 μM, replicates: in singlicate
# 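Note: KINOMEscan kinase panel screen.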
structure (smiles),measurement,setting,value
Cl.Nc1ncnc2occ(-c3ccc(NC(=O)Nc4cc(C(F)(F)F)ccc4F)cc3)c12 [SB-707548],%Inh,TAOK2,22%
same,%Inh,TAOK3,17%
same,%Inh,TBK1,35%
same,%Inh,TEC,4%
same,%Inh,TESK1,17%
same,%Inh,TGFBR1; [1],33%
same,%Inh,TGFBR2,0%
same,%Inh,TIE1,98.7%
same,%Inh,TIE2,99.8%
same,%Inh,TLK1,14%
same,%Inh,TLK2,4%
same,%Inh,TNIK,67%
same,%Inh,TNK1,46%
same,%Inh,TNK2,20%
same,%Inh,TNNI3K,90.8%
same,%Inh,TRKA,100%
same,%Inh,TRKB,94.1%
same,%Inh,TRKC,100%
same,%Inh,TRPM6,0%
same,%Inh,TSSK1B,0%
Cl.Cl.Cl.Fc1ccc(-c2ncn(C3CCNCC3)c2-c2ccnc(Nc3ccccc3)n2)cc1 [SB-238039],%Inh,TAOK2; 1 µM,78% and 0%
same,%Inh,TAOK3; 1 µM,91.5% and 57%
same,%Inh,TBK1; 1 µM,36% and 0%
same,%Inh,TEC; 1 µM,12% and 0%
same,%Inh,TESK1; 1 µM,8% and 0%
same,%Inh,"TGFBR1; concentration: 1 μM, replicates: in singlicate, 1 µM",61% and 29%
same,%Inh,TGFBR2; 1 µM,16% and 12%
same,%Inh,TIE1,0%
same,%Inh,TIE2,0%
same,%Inh,TLK1; 1 µM,4% and 19%
same,%Inh,TLK2; 1 µM,13% and 0%
same,%Inh,TNIK; 1 µM,86% and 84%
same,%Inh,TNK1; 1 µM,58% and 12%
same,%Inh,TNK2; 1 µM,0% and 10%
same,%Inh,TNNI3K,0%
same,%Inh,TRKA,0%
same,%Inh,TRKB; 1 µM,18% and 16%
same,%Inh,TRKC; 1 µM,67% and 0%
same,%Inh,TRPM6; 1 µM,6% and 0%
same,%Inh,TSSK1B,0%
O=C(NCCNc1ccnc(Nc2ccc(F)cc2)n1)Nc1ccccc1F [GSK1379880],%Inh,TAOK2,0%
same,%Inh,TAOK3,0%
same,%Inh,TBK1,6%
same,%Inh,TEC,14%
same,%Inh,TESK1,0%
same,%Inh,TGFBR1; [1],0%
same,%Inh,TGFBR2,0%
same,%Inh,TIE1,0%
same,%Inh,TIE2,0%
same,%Inh,TLK1,2%
same,%Inh,TLK2,0%
same,%Inh,TNIK,0%
same,%Inh,TNK1,0%
same,%Inh,TNK2,8%
same,%Inh,TNNI3K,5%
same,%Inh,TRKA,0%
same,%Inh,TRKB,18%
same,%Inh,TRKC,13%
same,%Inh,TRPM6,24%
same,%Inh,TSSK1B,0%
Cc1nnc(-c2ccc3ncc(-c4ccc(S(C)=O)cc4)n3c2)o1 (centres unmarked),%Inh,TAOK2,0%
same,%Inh,TAOK3,0%
same,%Inh,TBK1,15%
same,%Inh,TEC,7%
same,%Inh,TESK1,0%
same,%Inh,TGFBR1; [1],9%
same,%Inh,TGFBR2,0%
same,%Inh,TIE1,5%
same,%Inh,TIE2,6%
same,%Inh,TLK1,23%
same,%Inh,TLK2,0%
same,%Inh,TNIK,0%
same,%Inh,TNK1,0%
same,%Inh,TNK2,0%
same,%Inh,TNNI3K,1%
same,%Inh,TRKA,0%
same,%Inh,TRKB,0%
same,%Inh,TRKC,36%
same,%Inh,TRPM6,6%
same,%Inh,TSSK1B,0%
Cc1cccc(-c2nc(-c3ccc(S(C)(=O)=O)cc3)sc2-c2ccncc2)c1,%Inh,TAOK2,0%
same,%Inh,TAOK3,0%
same,%Inh,TBK1,0%
same,%Inh,TEC,26%
same,%Inh,TESK1,0%
same,%Inh,TGFBR1; [1],16%
same,%Inh,TGFBR2,0%
same,%Inh,TIE1,0%
same,%Inh,TIE2,0%
same,%Inh,TLK1,13%
same,%Inh,TLK2,13%
same,%Inh,TNIK,36%
same,%Inh,TNK1,0%
same,%Inh,TNK2,0%
same,%Inh,TNNI3K,0%
same,%Inh,TRKA,6%
same,%Inh,TRKB,0%
same,%Inh,TRKC,0%
same,%Inh,TRPM6,9%
same,%Inh,TSSK1B,0%
NCCNS(=O)(=O)c1ccc(-c2ccnc3[nH]ccc23)cc1 [GSK977617],%Inh,TAOK2,0%
same,%Inh,TAOK3; 1 µM,0% and 2%
same,%Inh,TBK1; 1 µM,27% and 24%
same,%Inh,TEC,0%
same,%Inh,TESK1; 1 µM,14% and 13%
same,%Inh,TGFBR1; [1],0%
same,%Inh,TGFBR2,0%
same,%Inh,TIE1; 1 µM,32% and 23%
same,%Inh,TIE2,0%
same,%Inh,TLK1; 1 µM,36% and 13%
same,%Inh,TLK2; 1 µM,37% and 34%
same,%Inh,TNIK; 1 µM,61% and 55%
same,%Inh,TNK1,0%
same,%Inh,TNK2; 1 µM,4% and 6%
same,%Inh,TNNI3K; 1 µM,13% and 5%
same,%Inh,TRKA; 1 µM,100% and 97.9%
same,%Inh,TRKB; 1 µM,89% and 82%
same,%Inh,TRKC; 1 µM,80% and 63%
same,%Inh,TRPM6,0%
same,%Inh,TSSK1B; 1 µM,56% and 46%
COC(=O)Nc1nc2cc(Oc3ccc(NC(=O)Nc4cc(F)ccc4F)cc3)ccc2[nH]1.Cl [GW701424],%Inh,TAOK2,0%
same,%Inh,TAOK3,0%
same,%Inh,TBK1,9%
same,%Inh,TEC,0%
same,%Inh,TESK1,73%
same,%Inh,TGFBR1; [1],27%
same,%Inh,TGFBR2,0%
same,%Inh,TIE1,93.2%
same,%Inh,TIE2,73%
same,%Inh,TLK1,0%
same,%Inh,TLK2,3%
same,%Inh,TNIK,0%
same,%Inh,TNK1,0%
same,%Inh,TNK2,11%
same,%Inh,TNNI3K,81%
same,%Inh,TRKA,5%
same,%Inh,TRKB,68%
same,%Inh,TRKC,76%
same,%Inh,TRPM6,0%
same,%Inh,TSSK1B,0%
Cc1cccc(-c2nc(Nc3ccc4ncsc4c3)c3ccccc3n2)n1 [GW867588],%Inh,TAOK2,0%
same,%Inh,TAOK3,6%
same,%Inh,TBK1,0%
same,%Inh,TEC,0%
same,%Inh,TESK1,0%
same,%Inh,TGFBR1; 1 µM,55%
same,%Inh,TGFBR2,0%
same,%Inh,TIE1,0%
same,%Inh,TIE2,0%
same,%Inh,TLK1,0%
same,%Inh,TLK2,0%
same,%Inh,TNIK,15%
same,%Inh,TNK1,39%
same,%Inh,TNK2,0%
same,%Inh,TNNI3K,1%
same,%Inh,TRKA,14%
same,%Inh,TRKB,0%
same,%Inh,TRKC,0%
same,%Inh,TRPM6,0%
same,%Inh,TSSK1B,0%
Fc1ccc(-c2ncn(CCCN3CCOCC3)c2-c2cccnc2)cc1 [SB-211743],%Inh,TAOK2,34%
same,%Inh,TAOK3,0%
same,%Inh,TBK1,43%
same,%Inh,TEC,9%
same,%Inh,TESK1,5%
same,%Inh,TGFBR1; [1],26%
same,%Inh,TGFBR2,12%
same,%Inh,TIE1,9%
same,%Inh,TIE2,0%
same,%Inh,TLK1,0%
same,%Inh,TLK2,0%
same,%Inh,TNIK,13%
same,%Inh,TNK1,14%
same,%Inh,TNK2,0%
same,%Inh,TNNI3K,0%
same,%Inh,TRKA,0%
same,%Inh,TRKB,0%
same,%Inh,TRKC,0%
same,%Inh,TRPM6,3%
same,%Inh,TSSK1B,0%
Cc1ccc(NC(=O)c2ccnc(N3CCN(C)CC3)c2)cc1-c1ccc(C(=O)NCC2CC2)cc1 [GW775604],%Inh,TAOK2,13%
same,%Inh,TAOK3,0%
same,%Inh,TBK1,13%
same,%Inh,TEC,0%
same,%Inh,TESK1,0%
same,%Inh,TGFBR1; [1],25%
same,%Inh,TGFBR2,0%
same,%Inh,TIE1,2%
same,%Inh,TIE2,0%
same,%Inh,TLK1,0%
same,%Inh,TLK2,0%
same,%Inh,TNIK,0%
same,%Inh,TNK1,34%
same,%Inh,TNK2,0%
same,%Inh,TNNI3K,0%
same,%Inh,TRKA,0%
same,%Inh,TRKB,0%
same,%Inh,TRKC,0%
same,%Inh,TRPM6,0%
same,%Inh,TSSK1B,0%
